According to the supplement of paper PMC10849652:
The full data set covers some 8,800 targets. This sample favours those with a hit. About 0.5% of all pairs of compound and target were hits.

Legend:
Test in all cases: log2 fold change, soluble protein after heating vs DMSO (PISA); higher = thermal stabilisation; K562 lysate, 10 uM; active = over 0.2 and 3.5 SD of the protein, either way, in both replicates (recomputed)
ibrutinib = compound: C=CC(=O)N1CCC[C@@H](n2nc(-c3ccc(Oc4ccccc4)cc3)c3c(N)ncnc32)C1 [ibrutinib]
Summary of the method: (§1)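 Quantification was by TMTpro 16plex LC-MS/MS with equalised channel sums, applied to the supernatant after 21,000xg for 90 min. Samples were crude K562 extract at 1 mg/mL protein in PBS pH 7.4 with 1 mM MgCl2, treated with 10 μM compound for 30 min, heated for 3 min across 48°C-58°C, pooled and brought to 0.5% NP-40 at 4°C. Values are log-two fold changes in thermal stability relative to solvent controls, from duplicates.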

[1] = compound: CC(=O)c1cnc2ccc(-c3cc(Cl)c(O)c(Cl)c3)nc2c1N[C@H]1CC[C@H](CN(C)C)CC1
Summary of the method: as §1

ralimetinib = compound: CC(C)(C)Cn1c(N)nc2ccc(-c3[nH]c(C(C)(C)C)nc3-c3ccc(F)cc3)nc21 [ralimetinib]
Summary of the method: as §1

[2] = compound: CC(C)(O)CC(=O)NCCn1ccc2ncnc(Nc3ccc(Oc4cccc(C(F)(F)F)c4)c(Cl)c3)c21
Summary of the method: as §1

[3] = compound: CC(C)C1=C2N=C(C=C(N2N=C1)NCC3=CC=CC=C3)NCCCCCCN
Summary of the method: as §1

[4] = compound: CC1=C(C(CC(=O)N1)C2=CC=C(C=C2)C(F)(F)F)C(=O)NC3=C(C=C4C(=C3)C=NN4)F
Summary of the method: as §1

[5] = compound: CC1=C(C2=C(C=C1)C(=O)C3=CC=CC=C3N2CCCN)C
Summary of the method: as §1

[6] = compound: CC1=C(C=C(C=C1)NC(=O)C2=CC(=CC=C2)C(C)(C)C#N)NC3=CC4=C(C=C3)N=CN(C4=O)C
Summary of the method: as §1

[7] = compound: CC1=C(C=C(C=C1)NC(=O)C2=CC(=CC=C2)N(C)C)NC(=O)C3=CC=C(C=C3)O
Summary of the method: as §1

[8] = compound: CC1=CC=C(C=C1)SC2=C3C=C(SC3=CN=C2)C(=O)N
Summary of the method: as §1

vemurafenib = compound: CCCS(=O)(=O)Nc1ccc(F)c(C(=O)c2c[nH]c3ncc(-c4ccc(Cl)cc4)cc23)c1F [vemurafenib]
Summary of the method: as §1

[9] = compound: CCCS(=O)(=O)Nc1ccc(F)c(C(=O)c2c[nH]c3ncc(Cl)cc23)c1F
Summary of the method: as §1

barasertib = compound: CCN(CCCOc1ccc2c(Nc3cc(CC(=O)Nc4cccc(F)c4)[nH]n3)ncnc2c1)CCOP(=O)(O)O [barasertib]
Summary of the method: as §1

[10] = compound: CC[C@@H]1C(=O)N(C)c2cnc(Nc3ccc(C(=O)NC4CCN(C)CC4)cc3OC)nc2N1C1CCCC1
Summary of the method: as §1

volasertib = compound: CC[C@@H]1C(=O)N(C)c2cnc(Nc3ccc(C(=O)N[C@H]4CC[C@H](N5CCN(CC6CC6)CC5)CC4)cc3OC)nc2N1C(C)C [volasertib]
Summary of the method: as §1

[11] = compound: CCn1c(C(=O)N(C2CC2)C2CC2)cc2c3c(ncn3C)c(Nc3cc(C)n(C)n3)nc21
Summary of the method: as §1

[12] = compound: CCn1cc(-c2ccnc3[nH]c(-c4cccc(CN(C)C)c4)cc23)c(-c2ccc(NC(=O)N(C)C)cc2)n1
Summary of the method: as §1

[13] = compound: CN1CCC(CNc2ccc3ncc(-c4cccc(OC(F)(F)F)c4)n3n2)CC1
Summary of the method: as §1

saracatinib = compound: CN1CCN(CCOc2cc(OC3CCOCC3)c3c(Nc4c(Cl)ccc5c4OCO5)ncnc3c2)CC1 [saracatinib]
Summary of the method: as §1

sotrastaurin = compound: CN1CCN(c2nc(C3=C(c4c[nH]c5ccccc45)C(=O)NC3=O)c3ccccc3n2)CC1 [sotrastaurin]
Summary of the method: as §1

Measured: log2 fold change

TECR (UniProt Q9NZ01)
Chain of UniProt Q9NZ01 (Q9NZ01 whole entry, looked up): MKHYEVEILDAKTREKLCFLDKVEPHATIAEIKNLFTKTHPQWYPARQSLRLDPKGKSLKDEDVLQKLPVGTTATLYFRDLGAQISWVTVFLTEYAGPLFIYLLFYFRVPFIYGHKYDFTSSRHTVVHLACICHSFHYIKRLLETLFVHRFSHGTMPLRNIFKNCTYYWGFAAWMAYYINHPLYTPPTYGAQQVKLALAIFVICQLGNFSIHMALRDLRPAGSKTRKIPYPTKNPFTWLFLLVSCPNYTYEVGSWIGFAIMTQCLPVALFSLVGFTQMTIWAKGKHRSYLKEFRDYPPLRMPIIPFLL
inactive: ibrutinib -0.003 | [1] 0.037 | ralimetinib 0 | [2] -0.046 | [3] -0.003 | [4] 0.044 | [5] 0.041 | [6] -0.031 | [7] 0.06 | [8] 0.025 | vemurafenib -0.003 | [9] 0.054 | barasertib 0.082 | [10] -0.02 | volasertib 0.001 | [11] 0.032 | [12] 0.014 | [13] -0.247 | saracatinib 0.045 | sotrastaurin -0.034

TIMELESS (UniProt Q9UNS1)
Chain of UniProt Q9UNS1 (Q9UNS1 whole entry, looked up): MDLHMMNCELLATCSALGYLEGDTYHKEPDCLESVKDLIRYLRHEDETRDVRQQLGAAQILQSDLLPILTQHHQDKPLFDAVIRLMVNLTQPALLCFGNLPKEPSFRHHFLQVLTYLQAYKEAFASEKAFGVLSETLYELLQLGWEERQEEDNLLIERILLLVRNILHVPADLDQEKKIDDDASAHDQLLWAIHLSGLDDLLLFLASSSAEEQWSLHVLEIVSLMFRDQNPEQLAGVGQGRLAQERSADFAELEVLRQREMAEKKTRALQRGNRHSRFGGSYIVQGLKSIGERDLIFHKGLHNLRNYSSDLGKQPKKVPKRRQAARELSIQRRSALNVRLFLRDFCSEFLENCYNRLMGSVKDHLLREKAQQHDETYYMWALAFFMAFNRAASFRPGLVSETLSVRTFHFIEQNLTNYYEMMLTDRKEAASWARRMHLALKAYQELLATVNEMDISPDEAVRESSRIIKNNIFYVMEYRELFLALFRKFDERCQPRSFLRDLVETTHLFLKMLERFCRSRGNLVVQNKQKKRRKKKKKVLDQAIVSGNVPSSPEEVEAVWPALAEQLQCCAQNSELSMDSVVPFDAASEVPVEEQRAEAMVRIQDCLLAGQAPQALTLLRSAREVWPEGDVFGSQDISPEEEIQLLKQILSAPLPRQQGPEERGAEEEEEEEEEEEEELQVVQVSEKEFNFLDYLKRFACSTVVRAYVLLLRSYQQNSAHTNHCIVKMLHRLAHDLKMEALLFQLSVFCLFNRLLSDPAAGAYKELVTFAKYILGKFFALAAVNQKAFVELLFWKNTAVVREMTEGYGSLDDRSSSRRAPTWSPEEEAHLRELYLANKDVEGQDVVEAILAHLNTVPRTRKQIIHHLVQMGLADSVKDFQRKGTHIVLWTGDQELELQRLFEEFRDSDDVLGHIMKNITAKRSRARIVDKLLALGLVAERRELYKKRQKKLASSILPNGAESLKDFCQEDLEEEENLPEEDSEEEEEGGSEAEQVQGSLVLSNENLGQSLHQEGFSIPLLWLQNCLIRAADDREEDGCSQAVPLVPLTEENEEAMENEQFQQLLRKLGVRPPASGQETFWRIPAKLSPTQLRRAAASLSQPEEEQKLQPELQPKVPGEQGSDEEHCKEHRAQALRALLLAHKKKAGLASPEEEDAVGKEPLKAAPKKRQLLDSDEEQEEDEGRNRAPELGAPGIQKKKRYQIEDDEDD
inactive: ibrutinib 0.011 | [1] -0.079 | ralimetinib 0.006 | [2] -0.053 | [3] -0.01 | [4] 0.011 | [5] -0.007 | [6] -0.01 | [7] 0.029 | [8] -0.027 | vemurafenib 0.035 | [9] 0.031 | barasertib 0.039 | [10] -0.058 | volasertib 0.043 | [11] 0.013 | [12] -0.094 | [13] -0.07 | saracatinib 0.035 | sotrastaurin 0

UFM1 (UniProt P61960)
Chain of UniProt P61960 (P61960 whole entry, looked up): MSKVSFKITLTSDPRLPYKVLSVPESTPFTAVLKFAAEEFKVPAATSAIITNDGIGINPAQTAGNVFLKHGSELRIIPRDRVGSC
inactive: ibrutinib 0.059 | [1] 0.072 | ralimetinib 0.008 | [2] -0.014 | [3] -0.003 | [4] -0.04 | [5] -0.007 | [6] -0.097 | [7] -0.038 | [8] 0.109 | vemurafenib -0.249 | [9] -0.035 | barasertib 0.039 | [10] 0.044 | volasertib 0.047 | [11] 0.014 | [12] 0.491 | [13] -0.338 | saracatinib 0.016 | sotrastaurin 0.028

TRIM33 (UniProt H0Y612)
inactive: ibrutinib 0.016 | [1] -0.003 | ralimetinib 0.135 | [2] -0.084 | [3] 0.068 | [4] -0.099 | [5] -0.004 | [6] -0.031 | [7] -0.009 | [8] -0.012 | vemurafenib 0.012 | [9] 0.007 | barasertib 0.087 | [10] 0.018 | volasertib 0.012 | [11] 0.093 | [12] -0.017 | [13] 0.051 | saracatinib -0.078 | sotrastaurin 0.006

TUBB1 (UniProt Q9H4B7)
Chain of UniProt Q9H4B7 (Q9H4B7 whole entry, looked up): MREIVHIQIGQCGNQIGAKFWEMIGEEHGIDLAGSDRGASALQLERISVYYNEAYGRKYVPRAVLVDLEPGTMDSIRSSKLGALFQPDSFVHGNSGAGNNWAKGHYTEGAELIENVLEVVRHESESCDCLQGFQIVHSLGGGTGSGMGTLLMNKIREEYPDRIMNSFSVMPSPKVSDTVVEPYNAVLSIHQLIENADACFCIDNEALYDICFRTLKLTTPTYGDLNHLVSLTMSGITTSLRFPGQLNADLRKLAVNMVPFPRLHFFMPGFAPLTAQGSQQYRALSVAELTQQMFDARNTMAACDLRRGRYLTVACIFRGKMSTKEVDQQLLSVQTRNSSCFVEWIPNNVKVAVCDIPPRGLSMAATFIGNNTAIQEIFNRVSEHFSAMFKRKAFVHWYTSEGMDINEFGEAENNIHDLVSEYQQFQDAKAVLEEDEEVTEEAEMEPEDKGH
inactive: ibrutinib -0.005 | [1] -0.01 | ralimetinib -0.003 | [2] -0.007 | [3] 0 | [4] 0.049 | [5] 0.028 | [6] -0.036 | [7] 0.002 | [8] 0.012 | vemurafenib -0.039 | [9] 0.011 | barasertib 0.002 | [10] -0.025 | volasertib -0.087 | [11] 0.034 | [12] 0.15 | [13] -0.025 | saracatinib -0.002 | sotrastaurin -0.045

TMOD1 (UniProt P28289)
Chain of UniProt P28289 (P28289 whole entry, looked up): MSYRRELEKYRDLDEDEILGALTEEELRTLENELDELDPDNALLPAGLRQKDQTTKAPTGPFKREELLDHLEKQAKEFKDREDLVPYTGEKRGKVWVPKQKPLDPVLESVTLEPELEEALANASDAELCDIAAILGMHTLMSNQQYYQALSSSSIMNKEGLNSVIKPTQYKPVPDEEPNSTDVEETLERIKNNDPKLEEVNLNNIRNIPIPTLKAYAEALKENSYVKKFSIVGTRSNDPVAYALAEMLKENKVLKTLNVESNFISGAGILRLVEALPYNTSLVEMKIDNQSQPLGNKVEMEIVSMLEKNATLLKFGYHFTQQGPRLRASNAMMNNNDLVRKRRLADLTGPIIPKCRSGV
inactive: ibrutinib 0.002 | [1] 0.007 | ralimetinib -0.015 | [2] -0.02 | [3] 0 | [4] -0.004 | [5] 0.006 | [6] 0 | [7] 0.016 | [8] -0.019 | vemurafenib -0.015 | [9] -0.02 | barasertib 0.027 | [10] -0.027 | volasertib -0.031 | [11] -0.024 | [12] 0.041 | [13] -0.031 | saracatinib -0.001 | sotrastaurin -0.017

TTC38 (UniProt Q5R3I4)
Chain of UniProt Q5R3I4 (Q5R3I4 whole entry, looked up): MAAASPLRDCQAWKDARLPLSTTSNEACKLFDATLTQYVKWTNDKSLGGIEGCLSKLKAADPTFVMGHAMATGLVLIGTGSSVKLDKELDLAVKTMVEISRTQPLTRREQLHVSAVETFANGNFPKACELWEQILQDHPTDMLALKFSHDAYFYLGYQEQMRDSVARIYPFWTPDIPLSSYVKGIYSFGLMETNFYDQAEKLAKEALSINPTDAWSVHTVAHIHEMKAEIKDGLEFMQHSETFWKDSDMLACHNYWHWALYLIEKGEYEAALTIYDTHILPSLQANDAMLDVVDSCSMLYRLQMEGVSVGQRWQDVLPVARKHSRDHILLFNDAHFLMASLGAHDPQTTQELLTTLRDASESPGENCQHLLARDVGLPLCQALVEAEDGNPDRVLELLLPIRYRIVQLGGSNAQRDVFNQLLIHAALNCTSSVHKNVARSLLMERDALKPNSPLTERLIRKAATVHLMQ
inactive: ibrutinib -0.049 | [1] 0.033 | ralimetinib 0.008 | [2] 0.007 | [3] -0.011 | [4] 0.005 | [6] -0.013 | [7] 0.067 | [8] 0.014 | vemurafenib 0.035 | [9] 0.03 | barasertib 0.102 | [10] 0.004 | volasertib -0.001 | [11] -0.047 | [12] 0.189 | [13] -0.181 | saracatinib -0.026 | sotrastaurin -0.027
active: [5] 0.332

TBL3 (UniProt Q12788)
inactive: ibrutinib -0.006 | [1] -0.016 | ralimetinib 0.027 | [2] 0.001 | [3] 0.026 | [4] 0.013 | [5] -0.017 | [6] 0.027 | [7] 0.046 | [8] 0.008 | vemurafenib 0.02 | [9] 0.003 | barasertib 0.042 | [10] -0.018 | volasertib -0.006 | [11] 0.004 | [12] -0.005 | [13] -0.012 | saracatinib 0.026 | sotrastaurin 0.009

TTLL12 (UniProt Q14166)
Chain of UniProt Q14166 (Q14166 whole entry, looked up): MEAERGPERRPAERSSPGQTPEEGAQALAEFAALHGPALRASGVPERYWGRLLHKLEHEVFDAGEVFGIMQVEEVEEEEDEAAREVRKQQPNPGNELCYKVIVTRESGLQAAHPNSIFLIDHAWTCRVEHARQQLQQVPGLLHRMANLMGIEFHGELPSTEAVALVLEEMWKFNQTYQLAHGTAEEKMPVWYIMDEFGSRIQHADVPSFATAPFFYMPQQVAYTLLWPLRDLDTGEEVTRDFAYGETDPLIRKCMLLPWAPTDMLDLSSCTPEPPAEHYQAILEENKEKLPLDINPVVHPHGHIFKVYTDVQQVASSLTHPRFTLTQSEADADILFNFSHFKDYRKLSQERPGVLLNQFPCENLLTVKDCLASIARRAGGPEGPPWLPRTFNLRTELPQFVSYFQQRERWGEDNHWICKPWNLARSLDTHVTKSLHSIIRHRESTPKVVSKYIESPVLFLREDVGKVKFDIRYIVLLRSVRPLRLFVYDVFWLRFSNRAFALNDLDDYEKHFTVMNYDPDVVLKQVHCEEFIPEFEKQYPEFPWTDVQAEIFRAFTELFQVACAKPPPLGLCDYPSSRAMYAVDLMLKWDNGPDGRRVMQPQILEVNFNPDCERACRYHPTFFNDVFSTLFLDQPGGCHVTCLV
inactive: ibrutinib -0.018 | [1] 0.003 | ralimetinib 0.026 | [2] 0.005 | [3] 0.044 | [4] -0.026 | [5] -0.032 | [6] -0.008 | [7] 0.031 | [8] 0.012 | vemurafenib 0.016 | [9] 0.007 | barasertib -0.001 | [10] -0.07 | volasertib -0.07 | [11] 0.019 | [12] -0.033 | [13] 0.009 | saracatinib 0.004 | sotrastaurin 0.022

TBL2 (UniProt Q9Y4P3)
Chain of UniProt Q9Y4P3 (Q9Y4P3 whole entry, looked up): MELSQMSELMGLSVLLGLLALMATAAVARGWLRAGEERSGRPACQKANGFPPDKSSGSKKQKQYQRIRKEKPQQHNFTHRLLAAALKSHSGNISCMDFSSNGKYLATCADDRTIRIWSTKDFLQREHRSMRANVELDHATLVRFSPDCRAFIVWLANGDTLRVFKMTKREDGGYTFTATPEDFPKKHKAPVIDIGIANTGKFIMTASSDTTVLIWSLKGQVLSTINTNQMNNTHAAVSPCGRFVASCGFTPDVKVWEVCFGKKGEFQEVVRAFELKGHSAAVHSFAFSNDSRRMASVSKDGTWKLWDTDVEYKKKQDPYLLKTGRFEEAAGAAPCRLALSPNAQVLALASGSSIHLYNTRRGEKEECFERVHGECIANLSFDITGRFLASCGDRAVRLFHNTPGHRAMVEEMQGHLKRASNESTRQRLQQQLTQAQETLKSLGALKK
inactive: ibrutinib 0.014 | [1] 0.059 | ralimetinib 0.005 | [2] -0.001 | [3] 0 | [4] 0.045 | [5] 0.031 | [6] -0.008 | [7] 0.03 | [8] 0.05 | vemurafenib -0.016 | [9] -0.013 | barasertib -0.015 | [10] -0.029 | volasertib -0.034 | [11] -0.045 | [12] -0.029 | [13] 0.022 | saracatinib 0.027 | sotrastaurin 0.001

TFCP2 (UniProt Q12800)
inactive: ibrutinib -0.055 | [1] 0.054 | ralimetinib 0.032 | [2] -0.028 | [3] 0.051 | [4] -0.026 | [5] 0 | [6] 0.059 | [7] -0.02 | [8] 0.026 | vemurafenib 0.023 | [9] 0.049 | barasertib 0.007 | [10] -0.064 | volasertib -0.064 | [11] 0.045 | [12] -0.042 | [13] -0.083 | saracatinib 0.022 | sotrastaurin -0.006

TP53RK (UniProt Q96S44)
inactive: ibrutinib 0.02 | [1] -0.059 | ralimetinib 0.019 | [2] -0.008 | [3] 0.007 | [4] -0.013 | [5] -0.004 | [6] 0 | [7] -0.02 | [8] -0.071 | vemurafenib -0.018 | [9] 0.047 | barasertib 0 | [10] -0.058 | volasertib -0.002 | [11] 0.013 | [12] 0.025 | [13] -0.039 | saracatinib -0.049 | sotrastaurin -0.023

UBE3B (UniProt Q7Z3V4)
inactive: ibrutinib 0.041 | [1] 0.019 | ralimetinib 0.02 | [2] -0.074 | [3] -0.112 | [4] 0.068 | [5] 0 | [6] -0.004 | [7] -0.022 | [8] 0.023 | vemurafenib 0.102 | [9] -0.052 | barasertib 0.175 | [10] 0.016 | volasertib -0.044 | [11] 0.029 | [12] -0.099 | [13] -0.132 | saracatinib -0.069 | sotrastaurin 0.055

TPP2 (UniProt Q5VZU9)
inactive: ibrutinib 0.073 | [1] -0.025 | ralimetinib -0.018 | [2] 0.046 | [3] -0.041 | [4] 0.056 | [5] 0.018 | [6] -0.049 | [7] -0.017 | [8] 0.061 | vemurafenib 0.003 | [9] 0.061 | barasertib -0.002 | [10] 0.014 | volasertib 0.003 | [11] -0.005 | [12] -0.147 | [13] 0.088 | saracatinib -0.022 | sotrastaurin 0.044

TBC1D23 (UniProt Q9NUY8)
Chain of UniProt Q9NUY8 (Q9NUY8 whole entry, looked up): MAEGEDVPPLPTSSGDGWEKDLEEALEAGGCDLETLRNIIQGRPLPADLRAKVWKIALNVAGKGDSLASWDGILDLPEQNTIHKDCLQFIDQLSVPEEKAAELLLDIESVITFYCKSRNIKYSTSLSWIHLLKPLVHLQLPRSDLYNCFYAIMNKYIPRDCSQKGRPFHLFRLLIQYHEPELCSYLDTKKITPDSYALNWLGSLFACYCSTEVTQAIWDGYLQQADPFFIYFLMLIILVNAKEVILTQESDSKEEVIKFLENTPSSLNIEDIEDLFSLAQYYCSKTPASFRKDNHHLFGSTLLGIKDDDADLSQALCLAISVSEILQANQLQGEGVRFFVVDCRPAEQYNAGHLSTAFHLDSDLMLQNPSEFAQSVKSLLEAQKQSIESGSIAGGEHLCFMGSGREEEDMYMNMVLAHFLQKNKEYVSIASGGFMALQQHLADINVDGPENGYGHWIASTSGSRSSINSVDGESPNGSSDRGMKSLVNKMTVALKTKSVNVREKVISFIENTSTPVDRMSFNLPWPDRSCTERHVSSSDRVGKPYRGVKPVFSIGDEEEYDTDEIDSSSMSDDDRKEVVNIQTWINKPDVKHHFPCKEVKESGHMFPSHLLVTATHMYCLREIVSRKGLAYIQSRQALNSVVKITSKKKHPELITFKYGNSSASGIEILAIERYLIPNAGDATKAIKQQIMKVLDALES
inactive: ibrutinib 0.034 | [1] 0.002 | ralimetinib 0.004 | [2] -0.021 | [3] 0.03 | [4] 0.032 | [5] -0.05 | [6] 0.014 | [7] 0.012 | [8] -0.012 | vemurafenib -0.003 | [9] 0.011 | barasertib 0 | [10] -0.027 | volasertib -0.029 | [11] -0.012 | [12] -0.058 | [13] 0.023 | saracatinib 0.012 | sotrastaurin 0.017

UBE2L6 (UniProt O14933)
Chain of UniProt O14933 (O14933 whole entry, looked up): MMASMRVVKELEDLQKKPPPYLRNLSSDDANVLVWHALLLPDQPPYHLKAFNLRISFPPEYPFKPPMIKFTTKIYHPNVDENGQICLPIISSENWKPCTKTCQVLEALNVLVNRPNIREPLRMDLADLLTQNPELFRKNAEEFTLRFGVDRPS
inactive: ibrutinib 0.152 | [1] 0.012 | ralimetinib -0.002 | [2] -0.041 | [3] -0.009 | [4] -0.033 | [5] -0.014 | [6] -0.019 | [7] -0.007 | [8] 0.002 | vemurafenib 0.031 | [9] -0.035 | barasertib 0.229 | [10] 0.041 | volasertib 0.008 | [11] 0.022 | [12] 0.037 | [13] -0.115 | saracatinib -0.034 | sotrastaurin -0.03
